# Experimental data published in PubChem BioAssay (NCATS).
# Records with an inconclusive call do not appear. Activity calls are given as the source filed them. Calls come from the whole dose curve; as a rule, active = well fitted inhibition curve with a large enough effect; inconclusive = small, poorly fitted or top-dose-only effect; inactive = flat fitted curve, though single readings scatter.
# Assay: Primary qHTS for inhibitors of nuclear receptor binding SET domain protein 2 (NSD2) in an isogenic RCH-ACV NSD2 p.E1099K mutant (9B) (AID 1645876); note: nearly all actives have a fitted effect of over 70% in size
# Settings: RCH-ACV (leukaemia line) NSD2 E1099K (9B) viability, CellTiter-Glo, 72 h; series mostly up to 44.9 µM
# Potency is the fitted concentration of half-maximal effect.
row,Compound,Potency
1,C=C1/C(=C/C=C2\CCC[C@]3(C)[C@@H]([C@H](C)CC[C@@H](O)C(C)(C)O)CC[C@@H]23)C[C@@H](O)C[C@@H]1O,18.3 µM (active)
2,C=C1CC[C@@H]2[C@](C)(CO)[C@H](O)CC[C@@]2(C)[C@@H]1CC(=O)C1=CCOC1=O,inactive
3,O=C(Nc1ccnc(NC(=O)C2CC2)c1)c1c(Cl)cccc1Cl,2.95 µM (active)
4,CC1CCCC[C@H]2C(=O)C=C[C@H](O)[C@@H]2CC(=O)O1 (some centres undefined),3.25 µM (active)
5,Cc1cc2c(c(=O)o1)C=C1CC[C@H]([C@H](C)Cn3cnc(=N)c4[nH]cnc43)C[C@@H]1O2,inactive
6,O=C(Nc1ccccc1Cl)c1cnc2ccc(C3CCNCC3)cn12,1.29 µM (active)
7,CC(C)/C=C1\NC(=O)C(C(C)C)n2c1nc1ccccc1c2=O (centres undefined),inactive
8,COc1ccc2c(c1O[C@H]1CCNC1)CCC2,inactive
9,C=C1C(=O)O[C@@H]2C[C@@]3(C)C[C@@H](O)C[C@H](C)C3=C[C@H]12,7.28 µM (active)
10,C=C[C@@]1(C)CCC2C(=CCC3[C@]2(C)CCC[C@@]3(C)C(=O)O)C1 (some centres undefined),inactive
11,O=c1ccc2ccc(OCCCCN3CCN(c4cccc5sccc45)CC3)cc2[nH]1,14.5 µM (active)
12,Cc1c(F)ccc(C(=O)Nc2cc([N+](=O)[O-])ccc2N2CCN(C)CC2)c1Cl,inactive
13,Cn1ncc(Cl)c1-c1cc(C(=O)N[C@H](CN)Cc2ccc(F)c(F)c2)oc1Cl,0.649 µM (active)
14,CN(CC1COCCO1)S(=O)(=O)Nc1ccc2ccc3ncc(-c4cnn(C)c4)cc3c(=O)c2c1 (centres undefined),5.15 µM (active)
